Source: PubChem (National Center for Advancing Translational Sciences (NCATS))
HT1080NT lethal = kills 2HG-producing HT-1080-NT fibrosarcoma cells; AID 686970; HT-1080-NT fibrosarcoma viability, CellTiter-Glo ATP luminescence, 48 h; Potency, µM (top dose mostly 46.1 µM), usual class: cytotoxic; actives 1.6% (n = 360,000);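 further: NT is the 2HG producing partner of a matched IDH1 knockdown line; nearly all actives have a fitted effect of over 55% in size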
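HT-1080-NT; 750 cells/well; 5% FBS RPMI; 48 h compound, 37 degrees C; CellTiter-Glo luminescence; curve fitting and curve-class assignment.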
KB-V1 MDR tox = kills drug-selected multidrug resistant KB-V1 cells | KB-V1 MDR cells viability, CellTiter-Glo, 72 h | Potency, µM (highest dose often 46.1 µM), most hits filed as cytotoxic | actives 3.4% (n = 400,000) | AID 1347076; further: nearly all actives have a fitted effect of over 60% in size
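Cytotoxicity via CellTiter-Glo luminescence after 72 h compound exposure at 37 degrees C. Cells: drug-selected KB-V1 line, DMEM phenol-red free plus 10% FBS. Compounds tested at multiple concentrations; normalized data fitted to concentration-effect curves.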
HT1080 IDH1KD tx = kills HT-1080 cells with IDH1 knockdown. Potency, µM (top dose mostly 46.1 µM), usual class: cytotoxic. HT-1080 IDH1 knockdown viability, ATP luminescence, 48 h. actives 2% (n = 360,000)
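HT-1080-IDH1KD cells (IDH1 knocked down), 750/well in RPMI with 5% FBS, treated with compound 48 h at 37 degrees C. Viability by CellTiter-Glo luminescence, normalised to DMSO and no-cell wells; concentration-response curves classed.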
KB-3-1 tox = kills parental KB-3-1 adenocarcinoma cells; Potency, µM (titrated, usually from 46.1 µM), most hits filed as cytotoxic; KB-3-1 viability, CellTiter-Glo ATP luminescence, 72 h; AID 1347075; actives 1.4% (n = 400,000); further: nearly all actives have a fitted effect of over 60% in size
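Screening of KB-3-1 cells (DMEM, 10% FBS, phenol-red free) ran from lowest to highest compound concentration; after 72 h at 37 °C viability was read luminescently and curves fitted.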
SW480 rerep = inducers of DNA re-replication in SW480 colon cancer cells; Potency, µM (series often up to 46.1 µM), usual class: activators; SW480 DNA re-replication, Hoechst DNA content imaging, 48 h; actives 1.8% (n = 340,000); AID 624297; further: nearly all actives have a fitted effect of over 55% in size
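SW480 cells exposed to compounds for 48 hr at 37 C, 5% CO2, then Hoechst-stained 40 min. Nuclear DNA content imaged by fluorescence scanning (405 nm excitation, 500-530 nm emission); re-replication scored as increased high-intensity nuclei.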
MCF10A rereplic = inducers of DNA re-replication in MCF 10A breast cells; MCF 10A DNA re-replication, Hoechst nuclear intensity, 48 h; Potency, µM (highest dose often 46.1 µM), hits mostly activators; actives 2.9% (n = 350,000); further: nearly all actives have a fitted effect of over 50% in size
Numbers stand for hits; [ ] = remark or other dose. Only some compounds are listed: those with a hit (about 7.9% of all), similar ones and a draw of the others. The call rests on the fitted dose curve; in most records, active means well fitted curve in the direction sought with a large enough effect; inconclusive means small, poorly fitted or top-dose-only effect, or another doubt; inactive means no such curve, though single readings can be large; an effect the other way counts as inactive or inconclusive.

How did CCN1CCN(C(=S)Nc2cc(C(=O)OC)ccc2C(=O)OC)CC1 do in these assays?
HT1080NT lethal: inactive; KB-V1 MDR tox: inactive; HT1080 IDH1KD tx: inactive; KB-3-1 tox: inactive; SW480 rerep: inactive; MCF10A rereplic: inactive

How did CCNC(=S)N=Nc1c(O)[nH]c2ccc(C(C)C)cc12 do in these assays?
HT1080NT lethal: inactive; KB-V1 MDR tox: 3.7µM; HT1080 IDH1KD tx: inactive; KB-3-1 tox: inactive; SW480 rerep: inactive; MCF10A rereplic: inactive

What do the screens show for `O=[N+]([O-])c1ccc(COc2cccc(CNc3ccc(F)cc3)c2)cc1`?
HT1080NT lethal: inactive; KB-V1 MDR tox: 20.6µM; HT1080 IDH1KD tx: inactive; KB-3-1 tox: inactive; SW480 rerep: inactive; MCF10A rereplic: inactive

What do the screens show for `Cc1cc(/C=C/c2ccnc3ccccc23)ccc1N`?
KB-V1 MDR tox: 23.1µM; KB-3-1 tox: inconclusive

What do the screens show for `O=C(c1ccccc1)c1cc([N+](=O)[O-])ccc1N1CCOCC1`?
HT1080NT lethal: 1.03µM; KB-V1 MDR tox: 1.16µM; HT1080 IDH1KD tx: 0.731µM; KB-3-1 tox: 1.16µM; SW480 rerep: inconclusive; MCF10A rereplic: inconclusive

How did CCCN(CCC)Cc1c(C(=O)N/N=C/c2c[nH]c3ccccc23)nnn1-c1nonc1N do in these assays?
HT1080NT lethal: inconclusive; KB-V1 MDR tox: inactive; HT1080 IDH1KD tx: 29.1µM; KB-3-1 tox: inactive; SW480 rerep: inconclusive; MCF10A rereplic: inconclusive

Results for CCn1c(=O)cc(SCC(=O)Nc2ccc(C)cn2)c2ccccc21 ?
HT1080NT lethal: inactive; KB-V1 MDR tox: inconclusive; HT1080 IDH1KD tx: inactive; KB-3-1 tox: inactive; SW480 rerep: inconclusive; MCF10A rereplic: 10.3µM

How did CCOc1ccc(-c2nnc(SCC(=O)Nc3cccc(C#N)c3)o2)cc1 do in these assays?
KB-V1 MDR tox: inactive; KB-3-1 tox: inactive

How did Cc1ccccc1Cn1c(=O)n(CCCCC(=O)NCCc2ccccc2)c(=O)c2ccccc21 do in these assays?
KB-V1 MDR tox: inactive; KB-3-1 tox: inactive

Results for Cc1ccc2oc(C(=O)NC3CCS(=O)(=O)C3)cc(=O)c2c1 (centres undefined) ?
HT1080NT lethal: inactive; KB-V1 MDR tox: inconclusive; HT1080 IDH1KD tx: inactive; KB-3-1 tox: inactive; SW480 rerep: 21µM; MCF10A rereplic: inactive

How did CC1CCCC(C)N1CCNC(=O)CCc1nnc2n(Cc3ccccc3)c(=O)c3ccccc3n12 (centres undefined) do in these assays?
HT1080NT lethal: inactive; KB-V1 MDR tox: inconclusive; HT1080 IDH1KD tx: inactive; KB-3-1 tox: inactive; SW480 rerep: inactive; MCF10A rereplic: inactive

Results for CCOc1ccc(NC(=O)[C@@H]2CCCN2C(=O)c2cccs2)cc1S(=O)(=O)N1CCCCC1 ?
HT1080NT lethal: inactive; KB-V1 MDR tox: 9.2µM; HT1080 IDH1KD tx: inactive; KB-3-1 tox: inactive; SW480 rerep: inactive; MCF10A rereplic: inactive

What do the screens show for `CC(C=NNC(=O)C(=O)NN=CC(C)=Cc1ccccc1)=Cc1ccccc1`?
HT1080NT lethal: inactive; KB-V1 MDR tox: inactive; HT1080 IDH1KD tx: inactive; KB-3-1 tox: inactive; SW480 rerep: inconclusive; MCF10A rereplic: inactive

How did O=C(Nc1cccc(-c2nnc(-c3ccccc3)o2)c1)C1CC1 do in these assays?
HT1080NT lethal: inactive; KB-V1 MDR tox: 10µM; HT1080 IDH1KD tx: inactive; KB-3-1 tox: inactive; SW480 rerep: inactive; MCF10A rereplic: inactive

What do the screens show for `CCn1c(SCc2nc(-c3ccc(OC)c(OC)c3)no2)nnc1-c1cccs1`?
HT1080NT lethal: inactive; KB-V1 MDR tox: 9.2µM; HT1080 IDH1KD tx: inactive; KB-3-1 tox: inactive; SW480 rerep: inactive; MCF10A rereplic: inactive

Results for O=C(/C=C/c1cccnc1)/C=C/c1cccnc1 ?
HT1080NT lethal: 4.11µM; KB-V1 MDR tox: inactive; HT1080 IDH1KD tx: 3.26µM; KB-3-1 tox: 2.59µM; SW480 rerep: inconclusive; MCF10A rereplic: inconclusive

Results for Cc1ccc(-c2nn(-c3ccccc3)cc2/C=C(\C#N)c2cccc(C#N)c2)o1 ?
HT1080NT lethal: inactive; KB-V1 MDR tox: inactive; HT1080 IDH1KD tx: inactive; KB-3-1 tox: inactive; SW480 rerep: inconclusive; MCF10A rereplic: inconclusive

Results for COc1ccc(OC)c(NC(=O)c2ccc(-c3nc(CSc4ccccc4)c(C)o3)cc2)c1 ?
KB-V1 MDR tox: inactive; KB-3-1 tox: inactive

What do the screens show for `C=CCN1C(=O)NC(c2ccccc2)(C(F)(F)F)S/C1=C(\C#N)c1nnc(N2CCOCC2)n1-c1ccccc1` (centres undefined)?
HT1080NT lethal: inactive; KB-V1 MDR tox: inconclusive; HT1080 IDH1KD tx: inactive; KB-3-1 tox: inactive; SW480 rerep: inactive; MCF10A rereplic: 21µM

Results for Cc1ccccc1OCCOC(=O)c1c(-c2ccccc2)noc1C ?
HT1080NT lethal: 7.3µM; KB-V1 MDR tox: inconclusive; HT1080 IDH1KD tx: 5.8µM; KB-3-1 tox: 9.2µM; SW480 rerep: 9.2µM; MCF10A rereplic: inconclusive

Results for CC(C)[C@@H](NC(=O)OC(C)(C)C)c1cc(C(=O)c2c(-c3ccccc3)[nH]c3ccccc23)c(N)s1 ?
HT1080NT lethal: inconclusive; KB-V1 MDR tox: 23µM; HT1080 IDH1KD tx: inconclusive; KB-3-1 tox: inconclusive

What do the screens show for `Cc1ccc(-c2nn(-c3ccccc3)cc2/C=C2\SC(=S)N(CC(=O)O)C2=O)cc1`?
HT1080NT lethal: inactive; KB-V1 MDR tox: inactive; HT1080 IDH1KD tx: inactive; KB-3-1 tox: inactive; SW480 rerep: inactive; MCF10A rereplic: inactive

Results for OC(COC(c1ccc(F)cc1)c1ccc(F)cc1)CN1CCc2ccccc2C1 (centres undefined) ?
HT1080NT lethal: inactive; KB-V1 MDR tox: 16µM; HT1080 IDH1KD tx: inactive; KB-3-1 tox: inactive; SW480 rerep: inconclusive; MCF10A rereplic: inconclusive

Results for Cc1cc(C(=O)COC(=O)C2=COCCO2)c(C)n1-c1ccccc1 ?
HT1080NT lethal: inactive; KB-V1 MDR tox: 13µM; HT1080 IDH1KD tx: inactive; KB-3-1 tox: inactive; SW480 rerep: inactive; MCF10A rereplic: inactive

Results for COc1ccccc1Nc1nc2ccc(Cl)cc2nc1-n1nc(C)cc1C ?
KB-V1 MDR tox: inactive; KB-3-1 tox: inactive

Results for Cc1cccc(N2CCC(N3CCN(C4CCCCC4)C(CCO)C3)CC2)c1C (centres undefined) ?
HT1080NT lethal: inactive; KB-V1 MDR tox: inactive; HT1080 IDH1KD tx: inactive; KB-3-1 tox: inactive; SW480 rerep: inactive; MCF10A rereplic: 16µM

Results for Cc1cc(SCC(=O)N/N=C/c2ccc(O)cc2O)c(C)cc1Br ?
HT1080NT lethal: inactive; KB-V1 MDR tox: 10µM; HT1080 IDH1KD tx: inconclusive; KB-3-1 tox: inconclusive; SW480 rerep: inconclusive; MCF10A rereplic: inactive

Results for O=C(NCc1ccc(F)cc1)c1ccc2c(c1)nnn2C1CCCC1 ?
KB-V1 MDR tox: inactive; KB-3-1 tox: inactive
